Source: PubChem BioAssay
Shown are actives, neighbours in structure and some others; about 2.3% of the full set was active somewhere.
M1 PAM parental = M1 PAM counterscreen hit in parental CHO-K1 cells | ATP EC20, Fluo-8 calcium fluorescence; 0% at ATP EC20, 100% at ATP max | 360,000 compounds, 0.02% hits | activation, % at 3 µM;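 active = activation above the run cutoff, the mean activation of all test compounds plus 3 SD, cut at about 40% in these data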;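 also: peak over basal fluorescence ratio in a 140 s read after ATP addition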
M1 ag parental = counter-screen for M1 agonists: effect in parental CHO-K1 cells; 360,000 compounds, 0.48% hits; Fluo-8 calcium fluorescence; scaled to maximal ATP response, vehicle zero; activation, % at 3 µM; AID 602248; in the data active = activation above about 15%;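 also: untransfected CHO-K1 host cells lacking M1 receptor as counterscreen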
CHO-K1 Ca antag = M1 antagonist counterscreen hit in parental CHO-K1 cells | ATP-induced calcium, Fluo-8 fluorescence | inhibition, % at 3 µM | 360,000 compounds, 0.6% hits;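 active = inhibition above a per-plate cutoff, the plate's mean sample inhibition plus 3 SD, cut at about 24% in these data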;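 also: 0% = DMSO plus EC80 ATP and 100% = DMSO alone without ATP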
CHRM1 agonist = human M1 muscarinic receptor agonism; P11229; CHO-K1 hM1, Fluo-8 calcium fluorescence, agonist mode; 0% DMSO, 100% acetylcholine EC100; activation, % at 3 µM; 360,000 compounds, 0.33% hits;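 active = activation above the run's mean compound activation plus 3 SD, cut at about 16% in these data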;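 also: peak over basal fluorescence ratio within a 140 s kinetic read after compound addition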
Target sequence (P11229 whole entry, looked up): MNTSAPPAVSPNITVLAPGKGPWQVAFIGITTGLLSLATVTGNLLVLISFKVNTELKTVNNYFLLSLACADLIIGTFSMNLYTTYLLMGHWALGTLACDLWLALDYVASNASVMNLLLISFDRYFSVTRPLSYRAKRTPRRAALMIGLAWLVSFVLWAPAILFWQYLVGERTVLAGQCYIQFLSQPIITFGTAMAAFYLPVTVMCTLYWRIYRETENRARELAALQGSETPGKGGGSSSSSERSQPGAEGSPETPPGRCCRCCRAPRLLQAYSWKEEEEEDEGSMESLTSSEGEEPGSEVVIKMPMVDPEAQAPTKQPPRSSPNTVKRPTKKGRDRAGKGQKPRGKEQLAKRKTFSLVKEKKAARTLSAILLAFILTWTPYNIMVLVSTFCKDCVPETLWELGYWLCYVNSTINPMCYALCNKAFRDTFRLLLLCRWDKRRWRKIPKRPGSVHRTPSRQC
M1 antag = blocks human M1 muscarinic receptor; CHO-K1 hM1, Fluo-8 calcium fluorescence, ACh EC80 antagonist; inhibition, % at 3 µM; 360,000 compounds, 1.3% hits; AID 588852;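 active = percent inhibition above its own plate's cutoff, namely the mean of that plate's compound wells plus 3 SD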;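 also: peak over basal fluorescence ratio during 140 s after agonist addition; 0% = ACh EC80 plus DMSO and 100% = DMSO alone without agonist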
CHRM1 PAM = positive allosteric modulators of human M1 muscarinic receptor; P11229; CHO-K1 hM1, Fluo-8 calcium fluorescence, ACh EC20; 0% = ACh EC20, 100% = maximal ACh; activation, % at 3 µM; 360,000 compounds, 0.088% hits; AID 588819; in the data active = activation above about 19%, passing the limit was not always enough
* marks the source's active call; other numbers are inactive results.

SMILES	M1 PAM parental	M1 ag parental	CHO-K1 Ca antag	CHRM1 agonist	M1 antag	CHRM1 PAM
O=C1CNC(=O)/C1=C\N1CCN(C(c2ccccc2)c2ccccc2)CC1	24.9	0.9	-11.8	-5.5	42.7*	-26.3
COc1ccc(CNc2cccc3[nH]c(C(F)(F)F)nc23)cc1	14.4	0.2	-10.1	-2.9	-8.7	6.0
CCOC(=O)C1=C(COC(=O)c2ccc(Br)c(S(=O)(=O)N3CCOCC3)c2)NC(=O)NC1C (stereo not drawn)	-16.7	2.9	2.0	1.4	10.6	0.8
COc1ccccc1C(=O)NCCCNC(=O)c1cccnc1	8.6	1.5	-15.6	-2.6	-2.5	4.0
CC1CN(C(=O)c2cccc(S(=O)(=O)N3CCN(c4ccccc4)CC3)c2)CC(C)O1 (stereo not drawn)	17.6	3.3	-2.4	-1.2	5.8	0.5
CSCCC(NS(=O)(=O)c1ccc2c(c1)OCCO2)C(=O)N(C)Cc1ccc(F)cc1 (stereo not drawn)	4.6	8.6	0.2	-0.8	16.5	-7.1
COc1ccc(C(O)(CCc2ccccc2)CCN2CCCCC2)cc1 (stereo not drawn)	0.6	0.8	-5.3	-13.1	84.4*	-32.5
CC1CCCN(S(=O)(=O)c2ccc(NC(=O)Cc3ccc(S(=O)(=O)N4CCOCC4)s3)cc2)C1 (stereo not drawn)	-32.3	-0.4	24.5*	-0.1	3.3	2.7
CCOc1ccccc1N(C(=O)Nc1cccc(Cl)c1)C1=NC(C)CS1 (stereo not drawn)	19.8	7.2	2.4	-9.8	-4.3	6.9
Cc1nc(C(F)(F)F)ccc1C(=O)N1CCC1(C)C(=O)Nc1ccc2c(c1)OCO2 (stereo not drawn)	4.5	0.3	-8.0	-2.1	-18.2	9.2
COc1ccc(N2CCN(S(=O)(=O)CC34CCC(CC3=O)C4(C)C)CC2)cc1 (stereo not drawn)	-21.2	1.0	16.4	-3.1	2.1	-2.3
Cc1cc(F)ccc1NCc1ccc([N+](=O)[O-])cc1	2.2	20.6*	-8.8	-15.1	8.5	-4.0
Cc1ccc(CC(=O)Nc2ccncc2)cc1	-10.2	5.7	36.1*	1.9	14.2	-12.7
O=C(Nc1ccc(N2CCN(C(=O)c3ccco3)CC2)c(Cl)c1)c1cc2ccccc2o1	16.4	6.2	7.8	1.1	37.3*	-10.6
O=C1NC(=S)NC1=Cc1ccc(Cl)cc1Cl	-14.1	-0.5	25.6*	-1.6	-3.3	1.1
COc1ccc(CN(C)c2ccc(S(=O)(=O)N3CCN(C)CC3)cc2[N+](=O)[O-])cc1OC	-11.4	15.7*	31.2*	2.8	42.5*	-15.5
O=C(COc1ccc(C(=O)c2ccccc2)cc1)Nc1cccnc1	-4.2	19.5*	18.5	-1.5	24.8	-14.3
COC(=O)CCC(=O)OC1(C)C(=O)C=C2C=C(C3CC3)N(CCCCO)C=C2C1=O (stereo not drawn)	5.2	0.2	-3.9	-3.7	-6.6	6.3
CC(NC(=O)COC(=O)c1ccccc1O)c1ccccc1 (stereo not drawn)	4.3	1.0	-2.3	1.2	-14.1	9.9
CC(Oc1ccc(F)cc1)c1ccnc2nc(/N=C/N(C)C)nn12 (stereo not drawn)	-11.2	-0.3	1.2	-10.7	7.8	-5.1
Cc1ccc(Cn2nc(C)c(NC(=O)CCCn3nc([N+](=O)[O-])c(Cl)c3C)c2C)cc1	18.2	0.3	-18.8	-1.6	-17.4	21.1*
CC1(C)CC(=O)C2=C(C1)OC(N)=C(C#N)C2c1cc2c(cc1[N+](=O)[O-])OCO2 (stereo not drawn)	-10.7	2.9	15.4	-9.7	38.1*	-25.1
CN(CC(O)COc1ccc(OCC(O)CN(C)C2CCCCC2)cc1)C1CCCCC1 (stereo not drawn)	18.1	0.0	0.1	-5.2	-15.4	5.8
CC(C)c1ccc(CNc2ccc3c(c2)ncn3C)cc1	27.2	11.4	-10.8	-8.9	34.0*	-14.3
O=C(CCCn1c(SCC(=O)NC2CCCCC2)nc2ccccc2c1=O)NCC1CCCO1 (stereo not drawn)	4.5	0.2	5.6	-2.2	-8.6	5.0
SMILES	M1 PAM parental	M1 ag parental	CHO-K1 Ca antag	CHRM1 agonist	M1 antag	CHRM1 PAM
O=C1c2cccc3c([N+](=O)[O-])ccc(c23)C(=O)N1c1ccccn1	8.5	-0.1	10.4	-4.7	20.1	-3.1
CC(C)Oc1ccccc1OCCN(C)C	23.9	-0.1	-8.7	-13.3	-3.7	10.7
CCOC(=O)c1[nH]ncc1CN1CCCC(C(=O)c2ccc(SC)cc2)C1 (stereo not drawn)	-3.9	0.2	5.7	-14.1	2.8	-5.8
COC(=O)c1cc(C(=O)OCC(=O)NC(=O)c2ccccc2)cc([N+](=O)[O-])c1	3.9	0.1	4.8	-2.3	27.6*	1.7
COc1ccccc1OCCn1cc(C(=O)c2ccco2)c2ccccc21	-7.3	19.7*	-3.7	4.2	20.1	-6.2
Cn1cnc(NCc2ccccc2)c1[N+](=O)[O-]	20.1	0.8	-11.9	-2.8	-9.6	7.8
COC(=O)[C@@H](NC(=O)c1ccccc1OC1CCN(S(C)(=O)=O)CC1)C(C)C	17.4	-0.5	-10.2	-6.1	61.7*	-28.1
Cn1c(=O)n(CCc2ccccc2)c(=O)c2c1nc1n2CCN1Cc1ccco1	-24.5	2.6	15.5	0.2	31.9*	-7.0
CNC(=O)C[C@H]1C(=O)N(Cc2ccccc2)C[C@@H]1Cc1ccccc1	-6.9	0.5	-3.8	-0.5	0.8	-0.8
O=C1C2CCCCN2C(=O)N1CCCCN1CCN(c2ccc([N+](=O)[O-])cc2)CC1 (stereo not drawn)	14.0	16.2*	3.8	-2.6	0.9	1.0
O=C(O)c1cccc(N2C(=O)c3cc([N+](=O)[O-])cc4cc([N+](=O)[O-])cc(c34)C2=O)c1	14.1	-0.4	0.5	-2.1	-14.1	2.4
O=C(c1cc(COc2ccc3ncccc3c2)on1)N1CCCC(O)C1 (stereo not drawn)	9.7	10.5	-3.0	-1.2	2.2	-0.8
CCNCCC(=O)N1c2ccccc2Sc2ccc(C(F)(F)F)cc21	10.6	-0.2	-3.8	-9.2	100.0*	-29.3
O=C1Nc2ccccc2C(=O)N2[C@H](c3ccccc3)[C@@H]3C(=O)N(Cc4ccccc4)C(=O)[C@@H]3[C@H]12	-13.2	0.5	-1.3	23.3*	-7.8	9.3
CCCC(O)(CCN1CCOCC1)c1ccc(Br)cc1 (stereo not drawn)	7.3	0.4	-15.2	-7.1	78.3*	-27.9
Cc1ccc(-c2cnc(NCc3cc4c(cc3[N+](=O)[O-])OCO4)n2C)cc1C	18.6	17.0*	-7.5	-4.5	-1.2	-0.2
COc1ccc2c(c1)CCCC21NC(=O)N(CC(=O)NCc2cccs2)C1=O (stereo not drawn)	8.4	-0.5	-9.3	-0.4	-6.7	14.3
COCCNC(=O)C1(C)CCCN(Cc2cccc(OC(=O)c3ccccc3)c2)C1 (stereo not drawn)	-4.2	-0.3	4.0	-8.0	-8.7	1.2
COc1ccccc1C(=O)NC(CCSC)C(=O)OCC(=O)N1CCN(S(=O)(=O)c2ccc(C)cc2)CC1 (stereo not drawn)	11.6	1.4	-26.0	-7.5	-6.1	1.0
CCOC(=O)CCNC(=O)N1CCC(CCC(=O)NCc2ccc(F)cc2)CC1	6.3	0.4	-1.2	-3.9	-4.0	-0.5
CCOC(=O)C1CCCN(C(=O)c2cc(COc3ccc(C)nc3)on2)C1 (stereo not drawn)	13.1	6.5	-7.2	27.4*	3.9	-4.0
